HT1080 IDH1KD tx = HT-1080 IDH1 knockdown cell toxicity (counter line) | Potency, µM (highest dose often 46.1 µM), actives largely listed as cytotoxic | 2% of 360,000 active | HT-1080 IDH1 knockdown viability, ATP luminescence, 48 h
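Knockdown cells (IDH1KD HT-1080) received compounds 2 h after plating at 750 cells/well and were kept 48 h at 37 °C in 5% FBS RPMI. A CellTiter-Glo luminescence read gave % activity for curve fitting.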
HT1080NT lethal = kills 2HG-producing HT-1080-NT fibrosarcoma cells | Potency, µM (top dose mostly 46.1 µM), hits mostly cytotoxic | HT-1080-NT fibrosarcoma viability, CellTiter-Glo ATP luminescence, 48 h | 1.6% of 360,000 active;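 also: NT is the 2HG producing partner of a matched IDH1 knockdown line; nearly all actives have a fitted effect of over 55% in size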
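Compounds were tested in concentration-response format on HT-1080-NT cells for 48 hours at 37 degrees C. Cell viability came from CellTiter-Glo luminescence; curves were classified by r2, response magnitude and activity.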
TGFb inhibitor = TGF-b pathway inhibition; HepG2 CAGA-GFP TGF-b/SMAD3 reporter, GFP fluorescence, 18 h; TGF-beta stimulated, 500 pg/mL final; Potency, µM (titrated, usually from 46.1 µM), most hits filed as inhibitors; 1.2% of 410,000 active; AID 588855; also: nearly all actives have a fitted effect of over 65% in size
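Per well, imaged GFP fluorescence of HEPG2 CAGA-GFP cells gives the signal; cells get compound, then TGF-beta (500 pg/mL final), 18 h at 37 degrees C; %Activity versus -TGF-beta and +DMSO controls.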
HepG2 viability = counter-screen for TGF-b inhibitors: cytotoxicity in HepG2 cells; HepG2 CAGA-GFP viability, ATP luminescence, 18 h; Potency, µM (series often up to 46.1 µM), usual class: cytotoxic; 0.76% of 410,000 active
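HepG2 CAGA-GFP cells (1000/well, DMEM with 1% FBS) received compound, then TGF-beta at 500 pg/mL final, and were incubated 18 hours at 37 degrees C. Viability was read by CellTiter-Glo luminescence. Media-only wells were set as complete cell-killing and DMSO as no toxicity.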
S2 tox = cell viability loss in ATXN counter-screen | S2 cells (HEK-293 line with an ATXN2-luciferase reporter) viability, CellTiter-Fluor protease fluorescence, 24 h | Potency, µM (doses to about 56.7 µM), most hits filed as cytotoxic | 0.49% of 400,000 active; also: nearly all actives have a fitted effect of over 40% in size
ATXN2 expr inh = ATXN2 expression inhibition; HEK-293 ATXN2-luciferase reporter, luminescence, 24 h; Potency, µM (series often up to 57 µM), most hits filed as inhibitors; 0.72% of 360,000 active; AID 1745845; also: nearly all actives have a fitted effect of over 55% in size
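ATXN2-luciferase reporter cells (luciferase flanked by upstream and downstream ATXN2 gene portions) were treated 24 h at 37 °C with compounds at up to 57 uM. SteadyGlo luminescence gave expression; GF-AFC fluorescence gave viability.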
A number is an active result; - = inactive; ? = inconclusive; . = no result shown; ! = a repeat was not active; [ ] = another dose, or the depositor's remark. Rows were chosen to be rich in hits. Some 3.9% of all compounds tested hit in one or more screens of this group. Calls follow the shape of the dose curve; as a rule, active = well fitted curve in the direction sought with a large enough effect; inconclusive = small, poorly fitted or top-dose-only effect, or another doubt; inactive = no such curve, though single readings can be large; an effect the other way counts as inactive or inconclusive.

SMILES	HT1080 IDH1KD tx	HT1080NT lethal	TGFb inhibitor	HepG2 viability	S2 tox	ATXN2 expr inh
CCO[C@@H]1OC(C(=O)NCc2nc3ccccc3[nH]2)=C[C@H](C2CC2)[C@H]1CCCO	?	18.4µM	-	-	?	-
S=C(Nc1ccccc1)Nc1nc2ccccc2n1CCOc1ccc(Cl)cc1	?	?	14.1µM	-	-	?
CSc1cccc(NC(=O)C2CCCN(C(=O)c3cnn(-c4ccc(F)cc4)c3-n3cccc3)C2)c1 (stereo not given)	.	.	17.8µM	-	.	.
O=C1CC(/C=C/c2ccccc2)=Nc2ccccc2N1	-	-	?	-	-	-
Cc1ccc(C(=O)CSC2=C(C#N)C(c3ccco3)C3=C(CCCC3=O)N2)cc1 (stereo not given)	5.6µM	5µM	-	-	-	-
O=C(N/N=C/c1c[nH]c2ccccc12)c1cc(-c2ccc3ccccc3c2)n[nH]1	5.8µM	7.31µM	15.8µM	-	?	-
COc1cccc(CN2C(=O)NC(C)(C3CCN(Cc4cc(F)cc(F)c4)CC3)C2=O)c1OC (stereo not given)	.	.	.	.	-	.
COc1ccc2cc(CN(CC3CCCO3)C(=S)Nc3ccccc3)c(=O)[nH]c2c1 (stereo not given)	14.6µM	25.9µM	-	-	-	-
COc1cc(CNC2CCCC2)cc(Cl)c1OCc1ccccc1Cl	?	?	?	-	?	?
Cc1ccc(CNC(=O)c2ccc(CSCc3c(F)cccc3Cl)o2)cc1	.	.	16µM	-	-	-
Cc1ccc(NC(=O)c2c(C)nc3sc(C(=O)Nc4ccc(F)cc4)c(N)c3c2-c2ccc(Cl)cc2)c(C)c1	.	.	-	-	-	-
O=C(c1ccccc1)c1ccccc1N1C(=O)C=CC1=O	?	16.4µM	?	-	.	?
Cc1ccc(C(=O)Nc2cnc3ccccc3c2)cc1	-	-	-	-	-	2.2µM
C=CC(=O)Nc1cccc(Oc2cc(Cl)nc3[nH]ccc23)c1	?	?	?	-	18µM	?
Cc1cc(Cl)ccc1OCC(=O)NCC1Cc2cc(-c3cnccn3)ccc2O1 (stereo not given)	.	.	.	.	-	.
O=C(c1nn2c(C(F)(F)F)cc(-c3cccs3)nc2c1Br)N1CCCc2ccccc21	?	-	-	-	-	-
COc1cc(C2C(C#N)=C(C)NC3=C2C(=O)c2ccccc23)cc(OC)c1OC (stereo not given)	0.794µM	0.891µM	?	-	?	-
CCCn1c(=N)n(CC(O)COc2cccc(C)c2)c2ccccc21 (stereo not given)	?	-	-	-	?	?
CCC1CN(CCNC(=O)c2ccc(C#CC(C)(C)O)cc2)Cc2cc(OC)ccc2O1 (stereo not given)	.	.	.	.	-	.
CC(C)(C)c1nnc(NS(=O)(=O)c2ccc(N)cc2)s1	.	.	.	.	-	-
COc1ccc2c(c1)C(=O)N1[C@H]3c4cc(Cl)ccc4OC[C@@H]3[C@H](c3ccccc3)[C@]1(C)C(=O)N2	15µM	6.5µM	-	-	-	-
NC1=NC(=Nc2ccccc2)c2ccccc21	?	?	-	-	?	?
CN(C)c1ccc(-c2csc(C(O)(c3ccccc3)C(F)(F)F)n2)cc1 (stereo not given)	?	?	?	16µM	-	-
COc1cc(-c2cnc3c(NC(C)=O)cc(-c4ccc(N5CCN(C)CC5)cc4)cn23)cc(OC)c1OC	?	?	-	-	.	14µM
c1ccc(CC2CCN(c3ncnc4sccc34)CC2)cc1	?	12µM	?	-	-	?
SMILES	HT1080 IDH1KD tx	HT1080NT lethal	TGFb inhibitor	HepG2 viability	S2 tox	ATXN2 expr inh
Nc1c(C(=O)Nc2ccc(S(=O)(=O)N3CCCC3)cc2)sc2nc3ccc(OC(F)(F)F)cc3cc12	?	?	-	1.78µM	.	?
CCCNC(=O)c1nnsc1S(=O)c1ccc(Cl)cc1 (stereo not given)	16µM	18µM	?	-	.	?
COc1ccccc1NC(=S)N(Cc1ccco1)Cc1cc2cc(C)c(C)cc2[nH]c1=O	7.3µM	?	-	-	?	-
CN1CC2=Cc3ccccc3OC23Oc2ccccc2C=C3C1	?	16µM	?	-	?	-
Cc1ccccc1Nc1nnc(SCC2CCCCO2)s1 (stereo not given)	-	-	-	-	-	-
O=C(Nc1c(Cl)cncc1Cl)c1ccc(OC(F)F)c(OCC2CC2)c1	.	.	.	.	.	-
Cc1nn(C(C)(C)C)c(OC(=O)c2ccc3c(c2)OCO3)c1S(=O)(=O)c1ccccc1	?	20.6µM	?	-	-	-
COc1cc(CNC(C)c2ccccc2)cc(Br)c1OCc1ccc(F)cc1 (stereo not given)	?	?	?	22µM	.	?
CN(C)/[N+]([O-])=N\Oc1cc(OC(=O)c2ccc(N)cc2)c([N+](=O)[O-])cc1[N+](=O)[O-]	.	.	-	-	.	.
Cc1ccc2sc(N(CCCN(C)C)C(=O)c3ccc(S(=O)(=O)N4CCc5ccccc5C4)cc3)nc2c1C	?	21µM	-	-	-	-
Cc1ccc2c(c1)N(C(=O)N1CCC(C(=O)NCc3ccccc3C)CC1)CC(C)O2 (stereo not given)	.	.	?	-	.	.
CCCCCCCCCCCCN1[C@@H](CC(=O)O)c2cc(C(F)(F)F)ccc2S1(=O)=O	-	-	?	-	?	-
Cc1ccc(/C=C2\SC(=S)N(CCCC(=O)Nc3ccccc3C(=O)O)C2=O)cc1	-	-	-	-	-	12.6µM
Cc1ccc(S(=O)(=O)Nc2ccc(SC(F)F)cc2)c(C)c1	-	-	13µM	-	?	-
CC(=O)NC(CCS(C)(=O)=O)C(=O)Nc1cccc(Cl)c1Cl (stereo not given)	-	-	-	-	-	-
Cc1ccc(NCc2ccccc2OCc2ccccc2F)cc1	-	-	-	-	-	-
CCN1CCN(c2ccc(NC(=O)c3cccc(OCc4ccccc4)c3)cc2)CC1	?	-	?	-	-	-
CCN1CCN(c2cc(C(C)C)nc3c(-c4ccccc4)c(C)nn23)CC1	16µM	?	?	-	?	?
COc1ccc(NC(=O)C(=O)c2cn(CC(=O)N3CCCC3)c3ccccc23)cc1	0.37µM	?	?	-	?	-
CC1=C(C(=O)N(C(C)C)C(C)C)CC(CC(=O)NC2CC2)C(=O)N1Cc1ccc(C(C)(C)C)cc1 (stereo not given)	-	-	.	.	-	-
CN(N=Cc1ccccc1O)c1ccc2ccccc2n1	-	-	-	-	-	.
CCOC(=O)c1ccc(O)cc1	.	.	.	.	-	-
COc1cc(C2c3c(-c4ccccc4O)n[nH]c3C(=O)N2Cc2ccco2)ccc1OCC(C)C (stereo not given)	.	.	?	-	.	.
CCc1ccccc1NC(=O)c1cc(S(=O)(=O)NCCc2ccc(OC)c(OC)c2)ccc1F	.	.	?	-	?	-
Cc1ccc(NC(=O)Cn2cnc3onc(-c4ccc(F)cc4)c3c2=O)c(Cl)c1	.	.	-	-	-	-

Screening data deposited in PubChem by National Center for Advancing Translational Sciences (NCATS).
